# GLP1R ag: qHTS of GLP-1 Receptor Agonists; Glucagon-like peptide 1 receptor (Homo sapiens), P43220; HEK293 GLP-1R CRE-luciferase, luminescence, 4-6 h; cells express a hypersensitive GLP-1R form; Potency, µM (titrated, usually from 45.6 µM), most hits filed as activators; hit rate 0.007% among 380,000
# Target sequence (P43220 whole entry, looked up): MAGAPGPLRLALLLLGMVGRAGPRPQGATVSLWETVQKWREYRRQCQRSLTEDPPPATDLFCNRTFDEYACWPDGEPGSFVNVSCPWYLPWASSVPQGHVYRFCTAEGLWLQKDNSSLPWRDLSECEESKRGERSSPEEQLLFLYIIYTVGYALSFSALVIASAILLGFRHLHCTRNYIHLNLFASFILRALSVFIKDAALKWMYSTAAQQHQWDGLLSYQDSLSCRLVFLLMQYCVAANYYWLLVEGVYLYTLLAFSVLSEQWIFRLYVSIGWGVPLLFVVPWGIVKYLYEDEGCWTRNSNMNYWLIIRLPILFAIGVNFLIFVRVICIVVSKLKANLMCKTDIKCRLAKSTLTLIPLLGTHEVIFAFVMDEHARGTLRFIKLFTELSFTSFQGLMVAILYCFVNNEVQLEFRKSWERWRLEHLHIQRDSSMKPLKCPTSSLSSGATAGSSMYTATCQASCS
# ATXN viability: Viability Counterscreen for Primary qHTS for Inhibitors of ATXN expression; S2 cells (HEK-293 line with an ATXN2-luciferase reporter) viability, CellTiter-Fluor protease fluorescence, 24 h; Potency, µM (doses to about 56.7 µM), usual class: cytotoxic; hit rate 0.49% among 400,000; AID 651635, 2014; also: nearly all actives have a fitted effect of over 40% in size
# ATXN2 expr inh: Primary qHTS for Inhibitors of ATXN expression; hit rate 0.72% among 360,000; Potency, µM (titrated, usually from 57 µM), usual class: inhibitors; HEK-293 ATXN2-luciferase reporter, luminescence, 24 h; AID 1745845, 2022; also: nearly all actives have a fitted effect of over 55% in size
#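 ATXN2-luciferase reporter cells (luciferase flanked by upstream and downstream ATXN2 gene portions) were treated 24 h at 37 °C with compounds at up to 57 uM. SteadyGlo luminescence gave expression; GF-AFC fluorescence gave viability.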
# HepG2 tox: qHTS for Inhibitors of TGF-b: Cytotox Counterscreen; HepG2 CAGA-GFP viability, ATP luminescence, 18 h; Potency, µM (doses to about 46.1 µM), most hits filed as cytotoxic; hit rate 0.76% among 410,000; AID 588856, 2011
#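 HepG2 CAGA-GFP cells (1000/well, DMEM with 1% FBS) received compound, then TGF-beta at 500 pg/mL final, and were incubated 18 hours at 37 degrees C. Viability was read by CellTiter-Glo luminescence. Media-only wells were set as complete cell-killing and DMSO as no toxicity.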
# TGFb SMAD3 inh: qHTS for Inhibitors of TGF-b. HepG2 CAGA-GFP TGF-b/SMAD3 reporter, GFP fluorescence, 18 h; TGF-beta stimulated, 500 pg/mL final. Potency, µM (doses to about 46.1 µM), most hits filed as inhibitors. hit rate 1.2% among 410,000. AID 588855, 2011; also: nearly all actives have a fitted effect of over 65% in size
#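 TGF-beta reporter screen: HEPG2 CAGA-GFP, 1% FBS, 500 pg/mL TGF-beta final, 18 h; per-cell GFP summed per well; curves fitted and categorized by class.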
# GLP1R inv ag: qHTS of GLP-1 Receptor Inverse Agonists (Inhibition Mode); Glucagon-like peptide 1 receptor (Homo sapiens), P43220; HEK293 GLP-1R CRE-luciferase, luminescence, 24 h; GLP-1R form is constitutively active; Potency, µM (highest dose often 38.3 µM), most hits filed as inhibitors; hit rate 1.6% among 410,000; AID 624417, 2012; also: nearly all actives have a fitted effect of over 55% in size
#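 Readout was luciferase luminescence, measured 12 min after detection reagent at room temperature. Beforehand, GLP-1R reporter HEK293 cells had sat 12 h, then received compounds for 24 hr at 37 deg C.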
# Hits are given with their value; . = inactive; ? = inconclusive; / = not tested or not shown; ! = not confirmed by another sample. Most compounds without a hit are left out; they make up all but 3.7% or so of the library. Calls follow the shape of the dose curve; as a rule, active = well fitted curve in the direction sought with a large enough effect; inconclusive = small, poorly fitted or top-dose-only effect, or another doubt; inactive = no such curve, though single readings can be large; an effect the other way counts as inactive or inconclusive.
SMILES,GLP1R ag,ATXN viability,ATXN2 expr inh,HepG2 tox,TGFb SMAD3 inh,GLP1R inv ag
O=C1CCCC(O)=C1C(C#Cc1ccccc1)C1=C(O)CCCC1=O,.,?,?,16µM,?,.
CC1=NN(C(N)=S)C(=O)C1N=Nc1cccc(C)c1 (stereo not drawn),.,.,/,.,1.8µM,?
Cc1occc1C(=O)N/N=C/c1ccc(OCc2ccccc2)cc1,.,.,.,.,?,?
CN(C)c1ccc(CN2CCC(C(=O)NC(c3ccc(F)cc3)c3ccc4ccccc4n3)CC2)cc1 (stereo not drawn),.,?,?,.,?,?
O=C(Nc1ccc(S(=O)(=O)N2CCCCC2c2cccnc2)cc1)c1ccc(Br)cc1 (stereo not drawn),/,11.2µM,14.1µM,.,.,10µM
COc1ccc(C(C(=O)NC2CCCCC2)N(C(=O)CCl)c2ccc(Cl)cc2)cc1 (stereo not drawn),.,3.2µM,3.5µM,.,.,.
COc1cc2c(cc1OC)C(c1ccc(-c3ccc(Cl)cc3Cl)o1)=NCC2,.,?,?,.,14.1µM,?
Cc1noc2ncnc(Sc3c(Cl)cccc3Cl)c12,.,.,.,11µM,?,.
CCc1ccc(NC(=O)C2CCCN(S(=O)(=O)c3ccc4c(c3)CC(C)N4C(C)=O)C2)cc1 (stereo not drawn),.,.,?,.,?,.
Cc1ccc(Nc2cc(C)nc3nc(Cc4ccc(Cl)cc4)nn23)cc1,/,/,14.1µM,.,3.98µM,?
Clc1ccc(CN2CCc3c([nH]c4ccccc34)C2)cc1Cl,.,?,/,.,17.8µM,3.98µM
O=C(CCCCCCNC(=O)c1cnc(N(c2ccccc2)c2ccccc2)nc1)NO,/,/,.,/,/,/
O=C(CN1C(=O)CCc2cc(Br)ccc21)Nc1ccc(OC(F)(F)F)cc1,.,.,.,.,.,?
Cc1ccc(NC(=O)c2cc(C(C)(C)C)nn2Cc2ccccc2)cc1,.,.,.,.,?,4µM
O=C(O)c1ccccc1C(=O)Nc1ccc(Nc2ccc([N+](=O)[O-])cc2[N+](=O)[O-])cc1,.,?,/,.,.,.
Cc1cc(Cl)nc2ccccc12,/,/,/,.,.,/
CCn1c(C(=O)NCc2ccccc2Br)cc2oc3ccccc3c21,/,.,.,13µM,.,?
N#Cc1ccc(C23CC4(C2)[C@H](CN(P(=O)(c2ccccc2)c2ccccc2)[C@@H]4c2ccccc2)C3c2ccc(Cl)nc2)cc1 (stereo partly drawn),.,?,.,.,13µM,?
CC(OCC(O)CN(C)Cc1nc2ccccc2c(=O)[nH]1)c1ccc(Cl)cc1 (stereo not drawn),.,?,/,.,.,10µM
Cc1cc(NC(=O)c2ccccc2)sc1C,.,.,.,8.9µM,.,?
Nc1nc(=S)[nH]c2n[nH]nc12,/,/,/,.,.,/
CCC1CCCCN1CCCNC(=O)c1ccc2c(c1)N(Cc1ccc(Cl)cc1)C(=O)c1ccccc1S2(=O)=O (stereo not drawn),.,.,28µM,11µM,?,?
CCc1ccc(-c2cc(C)no2)cc1S(=O)(=O)NCCCN1CCN(c2ccccc2)CC1,.,?,?,.,18µM,?
CCOC(=O)c1nc2ccc(C)cc2c2c1C1CC(c3c(Cl)cccc31)N2C(=O)OCc1ccccc1 (stereo not drawn),.,?,.,.,.,5µM
COc1ccc(Cl)cc1S(=O)(=O)N1CCN(C(=O)c2cc(-c3ccc(Br)cc3)n[nH]2)CC1,/,/,/,.,8.9µM,10µM
SMILES,GLP1R ag,ATXN viability,ATXN2 expr inh,HepG2 tox,TGFb SMAD3 inh,GLP1R inv ag
C[C@@H]1CN([C@H](C)CO)S(=O)(=O)c2ccc(C#CC3CCCC3)cc2O[C@H]1CN(C)C(=O)Cc1ccccc1,.,22.4µM,?,15.8µM,?,?
COc1ccc(N2C(=O)CC(Sc3nc4ccccc4s3)C2=O)cc1OC (stereo not drawn),.,31.6µM,/,.,.,.
COc1ccc(C(=O)CC2(O)C(=O)Nc3c(Cl)ccc(Cl)c32)cc1 (stereo not drawn),/,/,.,/,/,/
Cc1cc(-c2ccc(S(=O)(=O)N3CCN(c4ccc(Cl)cc4)CC3)s2)on1,/,/,/,.,.,.
Cc1cc(C)c(OCCNC(=O)c2ccccc2Sc2ccccc2C#N)c(C)c1,.,.,.,.,.,?
CN(c1ccccc1)S(=O)(=O)c1cccc(NC(=O)COc2cccc([N+](=O)[O-])c2)c1,.,.,.,.,.,10µM
COc1cc(=O)n2c(c1C(=O)NCc1ccco1)CCN(Cc1ccc3nsnc3c1)CC2,/,.,/,/,/,/
CCCCn1c(=N)c(S(=O)(=O)c2ccc(C)cc2)cc2c(=O)n3cc(C)ccc3nc21,/,/,/,.,.,.
O=C(Nc1ccc(N2CCOCC2)cc1)c1cn2ccccc2n1,.,.,11µM,.,.,?
CCCn1c(SCC(=O)Nc2ccccc2-c2ccccc2)nnc1-c1ccoc1C,.,.,.,.,.,11µM
Cn1nnnc1Sc1ncnc2scc(-c3ccc(-c4ccccc4)cc3)c12,.,?,?,.,?,/
Clc1ccc(CN2C3=NCCCN3c3ccccc32)cc1,.,.,.,.,.,?
CCN(CC)c1ccc(C(=O)Nc2cccc(F)c2)cc1,.,.,.,.,.,5.6µM
COc1ccccc1C(=O)N(CCN(C)C)c1nc2cc(C)cc(C)c2s1,.,.,/,.,?,11µM
Cc1ccc2c(c1)Oc1ccc(NC(=O)CCl)cc1C(=O)N2,.,10µM,?,8.91µM,14.1µM,11.2µM
CCSc1ncc(Cl)c(C(=O)Nc2ccc(S(=O)(=O)N3CCCCC3CC)cc2)n1 (stereo not drawn),/,.,.,.,.,?
CN1C2CCC1/C(=C\c1ccccc1)C(=O)/C2=C\c1ccccc1,.,?,25µM,.,.,?
O=S(=O)(Nc1ccccc1N1CCCCC1)c1ccc(Cl)s1,.,.,.,.,.,10µM
CC(NC(=O)c1ccc2c(c1)OCO2)c1ccccc1 (stereo not drawn),.,.,.,.,.,.
CC1CCC(NC(=O)c2ccc3c(c2)OCO3)CC1 (stereo not drawn),.,.,?,.,.,4µM
NC(=O)[C@H]1CC2(CC(c3cccc(NC(=O)COc4ccc(Cl)cc4)c3)=NO2)CN1C(=O)C(c1ccccc1)c1ccccc1 (stereo partly drawn),.,.,?,.,?,5.6µM
N#Cc1ccc(NC(=O)C2Cc3ccccc3CN2S(=O)(=O)c2ccc(F)cc2)cc1 (stereo not drawn),/,/,/,.,/,?
O=C(NCCc1cccnc1)c1cnn(-c2ncc3c(n2)-c2ccccc2CC3)c1C1CC1,/,.,/,/,/,/
COC1=C(Nc2ccccc2)C(=O)C(OC)=C(Nc2ccccc2)C1=O,.,.,.,.,.,.
O=C(COC(=O)c1cc([N+](=O)[O-])ccc1N1CCOCC1)NCc1ccc(Cl)cc1Cl,.,.,.,.,?,11µM
